# Results: ChEMBL document CHEMBL1961873, “Compounds: GSK PKIS; Assays: Nanosyn kinase panel” (2012)
# Legend:
# [1] = target: Serine/threonine-protein kinase PAK 6 (Homo sapiens) (UniProt Q9NQU5); conditions: at 1 µM;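 note: values are mean percent inhibition of PAK6 kinase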
# [2] = system: Tyrosine-protein kinase ABL1 (Homo sapiens), P00519 [E255K]; conditions: at 0.1 µM
# [3] = system: Tyrosine-protein kinase ABL1 (Homo sapiens), P00519 [E255K]; conditions: at 1 µM
# [4] = system: Tyrosine-protein kinase ABL1 (Homo sapiens), P00519 [H396P]; conditions: at 0.1 µM
# [5] = system: Tyrosine-protein kinase ABL1 (Homo sapiens), P00519 [H396P]; conditions: at 1 µM
# [6] = system: Tyrosine-protein kinase ABL1 (Homo sapiens), P00519 [M351T]; conditions: at 0.1 µM
# [7] = system: Tyrosine-protein kinase ABL1 (Homo sapiens), P00519 [M351T]; conditions: at 1 µM
# [8] = system: Tyrosine-protein kinase ABL1 (Homo sapiens), P00519 [Q252H]; conditions: at 0.1 µM
# [9] = system: Tyrosine-protein kinase ABL1 (Homo sapiens), P00519 [Q252H]; conditions: at 1 µM
# [10] = system: Tyrosine-protein kinase ABL1 (Homo sapiens), P00519 [T315I]; conditions: at 0.1 µM
# [11] = system: Tyrosine-protein kinase ABL1 (Homo sapiens), P00519 [T315I]; conditions: at 1 µM
# [12] = system: Tyrosine-protein kinase ABL1 (Homo sapiens), P00519 [Y253F]; conditions: at 0.1 µM
# [13] = system: Tyrosine-protein kinase ABL1 (Homo sapiens), P00519 [Y253F]; conditions: at 1 µM
# [14] = target: Tyrosine-protein kinase ABL1 (Homo sapiens) (UniProt P00519); conditions: at 0.1 µM
# [15] = target: Tyrosine-protein kinase ABL1 (Homo sapiens) (UniProt P00519); conditions: at 1 µM
# [16] = target: ALK tyrosine kinase receptor (Homo sapiens) (UniProt Q9UM73); conditions: at 0.1 µM
# Sequence of ALK tyrosine kinase receptor (Homo sapiens) (Q9UM73 19-1620 limits assumed): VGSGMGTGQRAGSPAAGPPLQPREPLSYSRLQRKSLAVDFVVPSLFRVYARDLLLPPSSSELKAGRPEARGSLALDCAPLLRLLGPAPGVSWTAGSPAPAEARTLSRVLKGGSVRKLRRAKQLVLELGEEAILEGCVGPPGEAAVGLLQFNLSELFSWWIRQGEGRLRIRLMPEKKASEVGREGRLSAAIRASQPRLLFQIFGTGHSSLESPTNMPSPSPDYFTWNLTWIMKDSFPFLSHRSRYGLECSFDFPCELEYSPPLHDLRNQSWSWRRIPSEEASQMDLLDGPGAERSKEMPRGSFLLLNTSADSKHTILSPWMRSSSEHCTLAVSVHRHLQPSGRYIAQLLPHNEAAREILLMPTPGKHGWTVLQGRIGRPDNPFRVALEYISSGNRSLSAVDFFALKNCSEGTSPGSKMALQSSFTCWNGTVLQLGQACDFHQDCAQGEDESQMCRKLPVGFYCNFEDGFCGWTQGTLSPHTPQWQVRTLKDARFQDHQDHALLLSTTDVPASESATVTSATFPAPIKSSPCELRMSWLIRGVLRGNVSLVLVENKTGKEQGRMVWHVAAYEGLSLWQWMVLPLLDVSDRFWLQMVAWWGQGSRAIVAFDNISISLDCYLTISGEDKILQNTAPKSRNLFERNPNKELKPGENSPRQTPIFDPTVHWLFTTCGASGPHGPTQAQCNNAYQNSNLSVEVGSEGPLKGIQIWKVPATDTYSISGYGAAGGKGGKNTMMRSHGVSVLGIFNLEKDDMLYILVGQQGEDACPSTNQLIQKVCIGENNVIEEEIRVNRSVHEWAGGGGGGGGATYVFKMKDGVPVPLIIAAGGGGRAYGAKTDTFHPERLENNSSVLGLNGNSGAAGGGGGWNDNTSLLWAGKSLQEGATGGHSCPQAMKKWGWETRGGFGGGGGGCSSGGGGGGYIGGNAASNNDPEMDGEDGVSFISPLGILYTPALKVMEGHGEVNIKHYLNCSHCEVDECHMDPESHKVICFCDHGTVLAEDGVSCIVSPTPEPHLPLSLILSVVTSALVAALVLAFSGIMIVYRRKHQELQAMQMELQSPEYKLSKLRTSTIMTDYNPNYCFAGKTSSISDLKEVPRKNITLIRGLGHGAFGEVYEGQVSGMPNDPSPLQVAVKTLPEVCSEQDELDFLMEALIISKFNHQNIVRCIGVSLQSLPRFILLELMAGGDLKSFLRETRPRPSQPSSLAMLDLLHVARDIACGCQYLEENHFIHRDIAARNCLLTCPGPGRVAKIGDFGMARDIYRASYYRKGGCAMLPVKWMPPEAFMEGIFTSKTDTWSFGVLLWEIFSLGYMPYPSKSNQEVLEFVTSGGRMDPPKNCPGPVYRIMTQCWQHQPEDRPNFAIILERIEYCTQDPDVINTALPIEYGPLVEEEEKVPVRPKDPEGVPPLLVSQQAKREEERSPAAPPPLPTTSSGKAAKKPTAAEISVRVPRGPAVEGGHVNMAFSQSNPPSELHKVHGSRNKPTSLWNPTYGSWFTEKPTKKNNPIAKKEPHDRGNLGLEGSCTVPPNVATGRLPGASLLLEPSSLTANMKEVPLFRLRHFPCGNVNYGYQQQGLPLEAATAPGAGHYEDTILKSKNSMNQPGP
# [17] = target: ALK tyrosine kinase receptor (Homo sapiens) (UniProt Q9UM73); conditions: at 1 µM
# [18] = target: Tyrosine-protein kinase ABL2 (Homo sapiens) (UniProt P42684); conditions: at 0.1 µM
# Sequence of Tyrosine-protein kinase ABL2 (Homo sapiens) (P42684 whole entry): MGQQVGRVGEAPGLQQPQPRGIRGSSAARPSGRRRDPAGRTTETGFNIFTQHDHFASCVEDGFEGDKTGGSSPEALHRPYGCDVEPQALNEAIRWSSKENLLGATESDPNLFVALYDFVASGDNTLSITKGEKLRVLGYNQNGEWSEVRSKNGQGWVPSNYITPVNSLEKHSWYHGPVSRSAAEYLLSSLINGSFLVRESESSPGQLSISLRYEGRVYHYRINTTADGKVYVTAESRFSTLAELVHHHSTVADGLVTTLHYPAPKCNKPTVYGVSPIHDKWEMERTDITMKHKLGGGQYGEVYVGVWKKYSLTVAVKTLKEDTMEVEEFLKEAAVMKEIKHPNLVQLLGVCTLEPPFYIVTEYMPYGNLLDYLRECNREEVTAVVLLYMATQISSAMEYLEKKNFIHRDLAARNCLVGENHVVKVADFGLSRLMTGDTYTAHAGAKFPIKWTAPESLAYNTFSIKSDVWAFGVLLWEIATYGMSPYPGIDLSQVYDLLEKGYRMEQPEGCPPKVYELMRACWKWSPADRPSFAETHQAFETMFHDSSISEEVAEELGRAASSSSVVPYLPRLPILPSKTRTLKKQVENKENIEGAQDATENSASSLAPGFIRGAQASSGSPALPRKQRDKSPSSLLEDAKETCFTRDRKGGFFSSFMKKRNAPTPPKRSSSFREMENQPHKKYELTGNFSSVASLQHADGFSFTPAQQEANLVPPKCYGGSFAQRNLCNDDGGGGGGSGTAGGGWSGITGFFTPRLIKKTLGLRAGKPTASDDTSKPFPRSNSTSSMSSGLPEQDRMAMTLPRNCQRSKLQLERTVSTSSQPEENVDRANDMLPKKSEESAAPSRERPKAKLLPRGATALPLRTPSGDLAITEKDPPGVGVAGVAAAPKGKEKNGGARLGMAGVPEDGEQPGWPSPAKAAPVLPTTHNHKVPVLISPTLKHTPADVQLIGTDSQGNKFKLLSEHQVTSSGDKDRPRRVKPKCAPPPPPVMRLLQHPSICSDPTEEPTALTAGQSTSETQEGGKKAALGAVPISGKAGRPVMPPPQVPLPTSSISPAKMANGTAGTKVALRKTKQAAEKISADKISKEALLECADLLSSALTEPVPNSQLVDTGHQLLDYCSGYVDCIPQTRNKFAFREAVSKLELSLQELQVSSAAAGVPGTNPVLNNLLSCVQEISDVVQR
# [19] = target: Tyrosine-protein kinase ABL2 (Homo sapiens) (UniProt P42684); conditions: at 1 µM
# [20] = target: Tyrosine-protein kinase receptor UFO (Homo sapiens) (UniProt P30530); conditions: at 0.1 µM;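 note: values are mean percent inhibition of AXL from the GSK PKIS screen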
# Sequence of Tyrosine-protein kinase receptor UFO (Homo sapiens) (P30530 whole entry): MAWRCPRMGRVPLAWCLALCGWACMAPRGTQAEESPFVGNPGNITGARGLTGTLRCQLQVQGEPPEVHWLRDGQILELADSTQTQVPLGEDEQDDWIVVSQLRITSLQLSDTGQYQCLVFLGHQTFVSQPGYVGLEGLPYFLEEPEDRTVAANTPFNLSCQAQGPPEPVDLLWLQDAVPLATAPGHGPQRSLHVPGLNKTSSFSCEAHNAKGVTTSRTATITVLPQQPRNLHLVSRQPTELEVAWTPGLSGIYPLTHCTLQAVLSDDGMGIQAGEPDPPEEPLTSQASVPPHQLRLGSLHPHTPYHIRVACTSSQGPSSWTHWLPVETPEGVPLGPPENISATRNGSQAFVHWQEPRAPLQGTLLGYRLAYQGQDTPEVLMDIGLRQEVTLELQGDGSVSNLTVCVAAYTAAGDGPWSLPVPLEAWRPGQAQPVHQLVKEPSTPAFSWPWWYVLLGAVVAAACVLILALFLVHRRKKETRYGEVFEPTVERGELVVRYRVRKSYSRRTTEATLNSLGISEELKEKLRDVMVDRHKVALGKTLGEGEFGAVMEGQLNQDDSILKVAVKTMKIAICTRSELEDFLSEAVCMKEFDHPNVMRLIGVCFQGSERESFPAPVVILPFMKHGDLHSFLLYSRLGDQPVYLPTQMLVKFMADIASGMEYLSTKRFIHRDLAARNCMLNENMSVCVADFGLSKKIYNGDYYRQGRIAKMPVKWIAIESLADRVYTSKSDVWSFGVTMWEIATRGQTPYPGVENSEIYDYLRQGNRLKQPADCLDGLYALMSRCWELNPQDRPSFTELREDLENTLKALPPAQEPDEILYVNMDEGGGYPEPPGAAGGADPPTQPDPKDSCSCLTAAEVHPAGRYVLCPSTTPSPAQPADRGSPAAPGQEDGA
# Sequence of Serine/threonine-protein kinase PAK 6 (Homo sapiens) (Q9NQU5 whole entry, looked up): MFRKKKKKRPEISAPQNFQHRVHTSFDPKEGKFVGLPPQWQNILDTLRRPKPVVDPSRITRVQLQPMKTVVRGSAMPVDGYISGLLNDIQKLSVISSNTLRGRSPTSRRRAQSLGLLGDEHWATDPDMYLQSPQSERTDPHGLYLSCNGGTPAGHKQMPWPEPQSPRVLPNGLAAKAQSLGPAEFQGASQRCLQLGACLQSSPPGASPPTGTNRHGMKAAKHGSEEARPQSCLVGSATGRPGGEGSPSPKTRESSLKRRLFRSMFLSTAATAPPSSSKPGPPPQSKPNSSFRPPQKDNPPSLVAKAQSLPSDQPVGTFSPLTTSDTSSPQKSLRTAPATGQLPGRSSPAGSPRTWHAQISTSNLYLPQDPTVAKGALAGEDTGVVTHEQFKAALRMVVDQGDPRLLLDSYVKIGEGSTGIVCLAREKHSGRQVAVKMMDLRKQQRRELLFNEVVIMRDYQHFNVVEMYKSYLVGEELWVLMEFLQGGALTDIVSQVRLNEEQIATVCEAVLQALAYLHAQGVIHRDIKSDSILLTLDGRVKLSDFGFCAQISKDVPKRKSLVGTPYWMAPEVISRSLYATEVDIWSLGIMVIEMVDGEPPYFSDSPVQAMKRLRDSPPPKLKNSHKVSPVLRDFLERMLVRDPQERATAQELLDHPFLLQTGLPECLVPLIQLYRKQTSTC
Structure (SMILES),inhibition [1] [%],inhibition [2] [%],inhibition [3] [%],inhibition [4] [%],inhibition [5] [%],inhibition [6] [%],inhibition [7] [%],inhibition [8] [%],inhibition [9] [%],inhibition [10] [%],inhibition [11] [%],inhibition [12] [%],inhibition [13] [%],inhibition [14] [%],inhibition [15] [%],inhibition [16] [%],inhibition [17] [%],inhibition [18] [%],inhibition [19] [%],inhibition [20] [%]
CC(C)(CO)CNC(=O)c1ccc2c(c1)/C(=N/Nc1ccc(S(N)(=O)=O)cc1)C(=O)N2,1.5,-0.35,9,-2.04,9.98,-0.43,9.9,-0.04,9.08,-2,8.62,-0.6,12.8,-2.29,10.7,-0.91,-1.23,-1.16,3.31,1.56
COc1ccc(-c2cc3c(N)ncnc3o2)cc1,-9.7,0.23,5.63,-0.22,11,0.58,11.2,-0.72,9.12,0.76,2.97,-0.25,10.8,2.28,11.4,-1.19,1.1,0.1,5.3,2.44
CCCN1CCC(c2ccc(Nc3nc(Nc4cc(F)ccc4C(N)=O)c4cc[nH]c4n3)c(OC)c2)CC1,-7.38,4.38,6.84,4.63,8.82,1.91,7.76,3.87,9.15,3.58,19.1,3.53,8.34,1.86,8.95,97.5,86.6,2.8,5.54,17.1
c1ccc(-c2nc3n(c2-c2ccc4c(c2)OCO4)CCC3)nc1,-6.18,1.4,3.7,0.35,2.48,1.01,3.51,0.69,3.62,0.65,6.07,1.92,3.95,0.85,6.39,0.99,1.4,0.69,4.67,-1.96
CCN(CC)S(=O)(=O)c1ccc(OC)c(Nc2ncc(-c3ccccc3)o2)c1,4.66,1.69,28.2,4.61,32.8,6.41,38.4,5.31,38.5,1.63,8.65,9.09,41.8,3.01,28.1,0.5,4.19,6.09,36.6,0.5
Nc1nc(-c2ccc(F)cc2)c(-c2ccc3ncccc3n2)s1,-1.32,6.26,16.1,6.76,24.2,2.61,20.2,6.38,25.9,5.1,6.49,9.13,26.9,9.42,27.8,3.27,5.68,6.71,20.1,-5.15
Fc1cccc(COc2ccc(Nc3ncnc4sc(-c5ccco5)cc34)cc2Cl)c1,-3.19,3.34,3.39,3.3,5.3,0.31,1.04,3.83,2.01,1.83,2.74,3.33,3.8,4.81,8.56,3.35,4.37,4.36,7.39,-6.97
COc1cc(N2CCN(C(C)C)CC2)ccc1Nc1nc(Nc2ccc(F)cc2C(N)=O)c2cc[nH]c2n1,3.58,-0.24,1.64,1.72,2.38,1.19,2.15,1.11,2.74,-0.7,7.02,0.29,1.6,3.76,3.4,88.3,88.8,-0.12,2.78,3.89
CS(=O)(=O)CCNCc1coc(-c2ccc3ncnc(Nc4ccc(OCc5ccccc5)cc4)c3c2)c1,-4.66,1.64,0.28,4.11,4.46,1.21,1.86,2.14,4.18,1.94,4.02,3.03,2.89,4.85,7.39,2.87,9.68,3.06,4.08,-2.71
NC(=O)c1sc(-n2cnc3ccc(C(F)(F)F)cc32)cc1OCc1ccccc1Br,-7.15,3.08,2.1,3.37,3.08,1.6,3.37,3.06,3.55,1.98,3.2,3.65,2.05,2.31,4.26,1.39,3.73,1.79,2.59,-8.18
CC(=O)Nc1cccc(C#Cc2cncnc2Nc2ccc(OCc3cccc(F)c3)c(Cl)c2)c1,-5.42,-0.36,1.79,2.77,1.25,1.83,2.92,2.53,2.16,1.92,1.79,0.83,3.28,4.43,8.55,1.96,6.45,2.39,5.22,1.64
COC(=O)Nc1nc2ccc(S(=O)(=O)c3ccc(NC(=O)Nc4cc(C(F)(F)F)ccc4F)cc3)cc2[nH]1,-4.19,1.6,-0.55,2.6,-0.47,0.84,3.17,2.16,4.69,2.49,1.15,0.34,1.69,3.92,9.87,2.66,3.54,5.17,6.34,-5.56
O=S(=O)(CCNCc1ccc(-c2ccc3ncnc(Nc4ccc(OCc5cccc(F)c5)c(Cl)c4)c3c2)o1)c1ccccc1,0.68,3.29,4.49,5.17,6.8,1.27,2.88,5.71,6.36,2.35,3.4,5.4,6.85,5.27,10.1,4.32,6.67,4.64,8.2,-7.43
